Compounds without any hit were thinned out: in the full panel of roughly 83,000, 20% have a hit.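 For each line, cells grew in 96-well plates with the test compound present at a single concentration for 48 hours.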 Activity calls are given as the source filed them. The calls were made as follows: active = growth percent below 10; inactive = the rest.
Each compound was assayed on SK-MEL-5 melanoma (assay: NCI-60 one-dose screen, 48 h (100 = growth as untreated, 0 = no growth, -100 = all killed)). Details: 10 µM.
In the case of CCN(CC)CCOc1cccc2c1C(=O)c1ccccc1C2=O, the growth is reported as 93.7% (inactive).
With Cc1c2cnccc2c(C)c2c1oc1ccccc12 the growth was 60.1% (inactive).
O=C(Nc1ccc(NS(=O)(=O)c2ccc(F)cc2)cc1)C12CC3CC(CC(C3)C1)C2 was tested, and the growth was 93.9% (inactive).

Each compound was assayed on UACC-62 melanoma in the same assay as above. Details: 10 µM.
In the case of CCc1ccc(-c2ccc(-n3nc(C)c4c(N)nc(Cc5ccccc5)nc43)cc2)cc1, the growth is reported as 73.1% (inactive).
With O=[N+]([O-])c1ccc2ncccc2c1Cl the growth was 54.7% (inactive).
With Cc1ccc(-n2nnnc2N)c(C)c1 the growth was 96.4% (inactive).
Oc1ccc(-c2[nH]c3ccccc3c2-c2nc3ccccc3o2)cc1 was tested, and the growth was 59.6% (inactive).
For CCc1ccc(C2=NN(c3ccc(S(C)(=O)=O)cc3)C(=O)CC2)cc1, the growth was 38% (inactive).
With COc1ccc(-c2nn(-c3cccc(Cl)c3)cc2-c2c(C#N)c(=O)n3[nH]c(-c4ccc(C)cc4)nc3c2C#N)cc1 the growth was 57.1% (inactive).
With O=C1c2ccccc2C(=O)c2c1ccc(C(Br)Br)c2[N+](=O)[O-] the growth was 27.6% (inactive).
For CCOC(=O)CC(S(=O)(=O)c1ccccc1)S(=O)(=O)c1ccccc1, the growth was 103% (inactive).
CC(=O)Nc1ccc(S(=O)(=O)c2ccnc3cc(Cl)ccc23)cc1 was tested, and the growth was 77.7% (inactive).
In the case of O=C(Nc1cc([N+](=O)[O-])c2[nH]c(=O)c3ccccc3c2c1)C(F)(F)F, the growth is reported as 81.7% (inactive).
For COc1cc2c(cc1NC(=O)C(F)(F)F)-c1ccc(NC(=O)C(F)(F)F)cc1C2, the growth was 92% (inactive).
In the case of COc1ccc(/C(C#N)=C/c2cccc(OC)c2OC)cc1, the growth is reported as 70.5% (inactive).
